Some test systems named below: T-47D breast; BT-549 breast; MDA-MB-435 melanoma; SW-620 colon; MCF7 breast; HCT-116 colon; HCC-2998 colon; KM12 colon.
Holding throughout (experiment): NCI-60 one-dose screen, 48 h (100 = growth as untreated, 0 = no growth, -100 = all killed)
Common to all, as to settings: 10 µM unless noted

This is part of a sample that, as a whole, favours compounds with a hit. Of some 83,000 tested, about 20% had one in any assay.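 Percent growth is the endpoint: 0 to 100 indicates growth inhibition (40 means 60% inhibition), 0 means no net growth, and negative values indicate cell death.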 A number with no mark means an inactive call. The source made the active and inactive calls. The calls were made as follows: active = growth percent below 10; inactive = the rest.

Take `Fc1ccccc1-c1nc(-c2nc3cc(Cl)c(Cl)cc3[nH]2)c2ccccn12`: the growth was 31.5% in the assay with T-47D breast; 88.9% in the assay on BT-549 breast; 73.6% with MDA-MB-435 melanoma; 80.2% in the assay on SW-620 colon; 40.5% with MCF7 breast; 37.7% in the assay on HCT-116 colon. In addition, the growth was 96.2% with HCC-2998 colon and 80.5% with KM12 colon.

On to `COc1cccc(/C=C2\Oc3cc(OCCCN4CCCC4)ccc3C2=O)c1`, for which the growth with T-47D breast is 88.1%; in the assay on BT-549 breast, 92.6%; with MDA-MB-435 melanoma, 99.2%; in the assay with SW-620 colon, 92.2%; in the assay with MCF7 breast, 51.2%; with HCT-116 colon, 21.1%. In addition, the values for the growth with HCC-2998 colon and in the assay on KM12 colon were 85.5% and 83.8%, respectively.

Turning to `COc1ccc(C2C=C(c3ccc(OC)c(OC)c3)N=C3SC=C(C)N32)c(Br)c1` (stereo not drawn), the growth with T-47D breast is 98.3%; in the assay on BT-549 breast, 99%; in the assay with MDA-MB-435 melanoma, 110%; in the assay on SW-620 colon it was 109%; in the assay on MCF7 breast, 94.5%; with HCT-116 colon it was 105%. For the same compound, the growth is 110% with HCC-2998 colon and 107% with KM12 colon.

In the case of `N[C@H]1CN(C(=O)c2cc3cc(Br)c(F)c(F)c3[nH]2)C[C@@H]1O`, the growth was 91.3% in the assay with T-47D breast; 89.5% with BT-549 breast; 99.2% with MDA-MB-435 melanoma; 101% with SW-620 colon; 89.3% in the assay on MCF7 breast; 93.6% in the assay on HCT-116 colon. For the same compound, the growth in the assay with HCC-2998 colon was 93.3%; with KM12 colon it was 104%.

Consider `Brc1cccc(-c2cc(-c3ccc4nccnc4c3)[nH]n2)c1`, for which the growth was 34.5% [25 µM] in the assay on T-47D breast; 65.5% [25 µM] in the assay on BT-549 breast; -54.1% [25 µM] (active) in the assay on MDA-MB-435 melanoma; 28.1% [25 µM] in the assay with SW-620 colon; 14.1% [25 µM] with MCF7 breast; 9.21% [25 µM] (active) in the assay with HCT-116 colon. For the same compound, the growth was 40.2% [25 µM] with HCC-2998 colon and 14.7% [25 µM] in the assay with KM12 colon.

Regarding `O=C1/C(=C/c2ccc([N+](=O)[O-])cc2)CN(C(=O)CCN2CCC(=NO)CC2)C/C1=C\c1ccc([N+](=O)[O-])cc1`, the growth is 10.1% with T-47D breast; -40.7% (active) with BT-549 breast; -52.1% (active) in the assay with MDA-MB-435 melanoma; -53.2% (active) in the assay with SW-620 colon; -55.4% (active) with MCF7 breast; -67.4% (active) with HCT-116 colon. In addition, the growth in the assay on HCC-2998 colon is -72.2% (active); in the assay on KM12 colon, -55.3% (active).

On to `O=C(Nc1ccncc1)C(=O)c1cn(S(=O)(=O)c2ccc(Br)cc2)c2ccccc12`, for which the growth is 41% in the assay with T-47D breast; 41.1% in the assay on BT-549 breast; -3.46% (active) in the assay on MDA-MB-435 melanoma; 18.2% in the assay on SW-620 colon; 19.7% in the assay on MCF7 breast; 14.3% in the assay with HCT-116 colon. In addition, the growth in the assay with HCC-2998 colon is 72%; in the assay with KM12 colon it was 26.2%.

For the compound `NC1=NC(SCc2ccccc2CCl)c2ncn(Cc3ccccc3CCl)c2N1` (stereo not drawn), the growth was 35.8% in the assay with T-47D breast; 56.4% in the assay on BT-549 breast; 30.9% in the assay on MDA-MB-435 melanoma; 2.06% (active) in the assay with SW-620 colon; 25.2% with MCF7 breast; 7.53% (active) in the assay with HCT-116 colon. Further, the growth in the assay on HCC-2998 colon was 79.4%; in the assay on KM12 colon, 48.5%.

For `CCN1CCN(c2nc(NNC(=O)c3ccccc3)nc(N3CCN(C(c4ccccc4)c4ccccc4)CC3)n2)CC1`, the growth with T-47D breast is 40.7%; in the assay on BT-549 breast, 79.1%; with MDA-MB-435 melanoma, 60.2%; in the assay on SW-620 colon, 5.78% (active); with MCF7 breast, 28.9%; with HCT-116 colon, 20.2%. Further, the growth is 31.7% in the assay on HCC-2998 colon and 58.4% in the assay on KM12 colon.

With `N=C(N)c1ccc(-c2cc(Cl)cc(Cl)c2)cn1`, the growth was 83.7% with T-47D breast; 94.5% in the assay with BT-549 breast; 56.7% in the assay on MDA-MB-435 melanoma; 82.6% in the assay with SW-620 colon; 75.9% in the assay with MCF7 breast; 92% in the assay on HCT-116 colon. The growth in the assay with HCC-2998 colon is 67.5%; in the assay on KM12 colon, 89.8%.

With `COc1cc(/C(C#N)=C/c2ccc3c(c2OC)OCO3)cc2c1OCO2`, the growth with T-47D breast is 52.7%; with BT-549 breast it was 71.7%; in the assay with MDA-MB-435 melanoma, -39.4% (active); with SW-620 colon, 19.8%; with MCF7 breast, 21.4%; in the assay with HCT-116 colon, 16.7%. Besides, the growth with HCC-2998 colon is 12.8%; in the assay on KM12 colon it was 17.4%.

For `COc1ccc(NC(=O)c2c(Nc3ccc(OC)cc3OC)n[nH]c2N)c(OC)c1`, the growth was 83% in the assay on T-47D breast; 93.7% with BT-549 breast; 95.2% with MDA-MB-435 melanoma; 102% in the assay with SW-620 colon; 76.4% with MCF7 breast; 90.1% in the assay with HCT-116 colon. The results for the growth in the assay on HCC-2998 colon and in the assay on KM12 colon were 107% and 102%, respectively.

On to `O=C(NS(=O)(=O)c1ccccc1)n1cc(-c2ccncc2)c(-c2ccc(Cl)c(O)c2)n1`, for which the growth in the assay with T-47D breast was 107%; in the assay on BT-549 breast, 104%; with MDA-MB-435 melanoma it was 67.9%; in the assay with SW-620 colon, 136%; in the assay with MCF7 breast it was 109%; with HCT-116 colon, 89.1%. In addition, the growth with HCC-2998 colon was 127%; in the assay on KM12 colon, 99.6%.

For `CC(C)(C)n1cc(-c2ccnc(NCCCNS(=O)(=O)c3cccc(F)c3)c2)c(-c2cccc(O)c2)n1`, the growth in the assay with T-47D breast was 35.7%; in the assay with BT-549 breast, 67.4%; with MDA-MB-435 melanoma it was 61.2%; with SW-620 colon, 24.5%; in the assay on MCF7 breast, 21.6%; in the assay with HCT-116 colon, 47.1%. Moreover, the growth with HCC-2998 colon was 15.7%; with KM12 colon, 26.5%.

For the compound `O=C1NN(C(=O)c2ccc(Cl)cc2)C(c2ccccc2)=N/C1=C\c1ccc(F)cc1`, the growth in the assay on T-47D breast was 80.7%; in the assay on BT-549 breast, 78.9%; in the assay with MDA-MB-435 melanoma, 91.5%; with SW-620 colon, 42.5%; with MCF7 breast, 98.2%; in the assay on HCT-116 colon, 62.9%. Also, the growth is 95.3% with HCC-2998 colon and 59.1% with KM12 colon.

As to `COc1ccc(-c2nc(/C=C3/C(=O)Nc4ccc(F)cc43)c3ccccn23)cc1`, the growth in the assay with T-47D breast was 100%; with BT-549 breast it was 104%; with MDA-MB-435 melanoma, 113%; with SW-620 colon, 87.7%; in the assay with MCF7 breast it was 48.7%; in the assay with HCT-116 colon, 62%. For the same compound, the growth with HCC-2998 colon is 104%; in the assay with KM12 colon, 102%.

The values are drawn from PubChem BioAssay (NCI).
